Results from PubChem BioAssay (NCATS).
Results filed as inconclusive are left out. Activity calls are given as the source filed them. The call rests on the fitted dose curve; in most records, active means well fitted curve in the direction sought with a large enough effect; inconclusive means small, poorly fitted or top-dose-only effect, or another doubt; inactive means no such curve, though single readings can be large; an effect the other way counts as inactive or inconclusive.

Key:
[1] = Cell Viability - LYMP2-004 (AID 966); conditions: LYMP2-004 lymphoblastoid cell viability, qHTS; series mostly up to 92.2 µM; further: nearly all actives have a fitted effect of over 65% in size
Summary of the method: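 AC50 values come from Hill modelling of concentration-dependent loss of intracellular ATP, measured by CellTiter-Glo luminescence. Human LYMP2-004 lymphoblastoid cells (2500/well) were exposed to compound for 24 h at 37 C.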

[2] = Cell Viability - LYMP2-005 (AID 967); conditions: LYMP2-005 lymphoblastoid cell viability; series mostly up to 92.2 µM
Summary of the method: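 Acute cytotoxicity is scored as a concentration-dependent drop in intracellular ATP in human lymphoblastoid LYMP2-005 cells after 24 h compound treatment. ATP is quantified by luciferase luminescence, and AC50 is derived by Hill-equation modelling.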

[3] = Cell Viability - LYMP2-009 (AID 968); conditions: LYMP2-009 lymphoblastoid cell viability; series mostly up to 92.2 µM; further: nearly all actives have a fitted effect of over 55% in size
[4] = Cell Viability - LYMP2-011 (AID 969); conditions: LYMP2-011 lymphoblastoid cells viability; series mostly up to 92.2 µM; further: nearly all actives have a fitted effect of over 60% in size
Summary of the method: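 Cytotoxicity qHTS with ATP content as read-out: lymphoblastoid cells (2500/well) exposed to compound for 24 h at 37 C, then luciferase luminescence measured. Concentration-response data fitted with the standard Hill equation to give AC50.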

[5] = Cell Viability - LYMP2-013 (AID 970); conditions: LYMP2-013 lymphoblastoid cells viability; series mostly up to 92.2 µM; further: nearly all actives have a fitted effect of over 55% in size
Summary of the method: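 qHTS cytotoxicity: ATP-dependent luminescence (CellTiter-Glo, 30 min room temperature) read after 24 h compound exposure at 37 C of 2500 LYMP2-013 lymphoblastoid cells per well. Concentration-response fitted with Hill equation to give AC50.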

[6] = Cell Viability - LYMP2-015 (AID 971); conditions: LYMP2-015 lymphoblastoid cell viability; series mostly up to 92.2 µM; further: nearly all actives have a fitted effect of over 55% in size
Summary of the method: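 Cytotoxicity readout: decrease in intracellular ATP (CellTiter-Glo luminescence) in 2500 LYMP2-015 lymphoblastoid cells/well after 24 h compound exposure at 37 C. Concentration-response data fitted with the standard Hill equation to give AC50.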

[7] = Cell Viability - LYMP2-017 (AID 972); conditions: LYMP2-017 lymphoblastoid cell viability; series mostly up to 92.2 µM; further: nearly all actives have a fitted effect of over 55% in size
Summary of the method: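 CellTiter-Glo luminescence (cellular ATP, 30 min RT) measured cytotoxicity after 24 hr compound treatment at 37 C. Cells were a human lymphoblastoid line, LYMP2-017, plated at 2500/well and incubated 5 hr first; concentration-response fitted with Hill equation for AC50.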

[8] = Cell Viability - LYMP2-019 (AID 973); conditions: LYMP2-019 lymphoblastoid cell line viability; series mostly up to 92.2 µM; further: nearly all actives have a fitted effect of over 55% in size
Summary of the method: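 AC50 values come from Hill-equation fits of luminescent intracellular ATP (CellTiter-Glo, 30 min, room temperature) following 24 h compound exposure at 37 C. Cells: LYMP2-019 lymphoblastoid line, 2500 per well, in complete culture medium.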

[9] = Cell Viability - LYMP2-021 (AID 974); conditions: LYMP2-021 lymphoblastoid cells viability; series mostly up to 92.2 µM; further: nearly all actives have a fitted effect of over 55% in size
Summary of the method: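 AC50 values come from Hill-equation fits to CellTiter-Glo luminescence (ATP content), read after 24 hour compound exposure at 37 C of 2500 LYMP2-021 lymphoblastoid cells/well; tetraoctylammonium bromide as positive control.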

[10] = Cell Viability - LYMP2-023 (AID 975); conditions: LYMP2-023 lymphoblastoid cell viability; series mostly up to 92.2 µM
Summary of the method: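 Intracellular ATP, read by CellTiter-Glo luminescence, reports viability after 24 hr compound exposure at 37 C. 2500 lymphoblastoid cells/well (LYMP2-023) seeded 5 hr beforehand; Hill fits give AC50; positive control tetraoctylammonium bromide.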

Measured: Potency

CCCC(C)CO (stereo not given)
inactive: all assays above

CC(=O)C1(C)CC2=C(CCCC2(C)C)CC1C (stereo not given)
inactive: all assays above

CCOc1ccc(NC(C)=O)cc1N
inactive: all assays above

O=Cc1ccc(C(=O)O)cc1
inactive: all assays above

CCCCC(CC)CNCC(CC)CCCC (stereo not given)
inactive: all assays above

NC=O
inactive: all assays above
